Test results: PubChem BioAssay (Tox21)
Several values for one entry are separate records, joined by “and”; a condition that tells them apart may be missing. Equal entries are not always repeated. Records with an inconclusive call do not appear. A structure can be active in one record and inactive in another. Activity calls are given as the source filed them. Unless noted, calls come from the whole dose curve; as a rule, active = well fitted curve in the direction sought with a large enough effect in the repeat runs; inconclusive = weak or mixed curves; inactive = no such curve, though single readings can be large; an effect the other way counts as inactive or inconclusive.

Tests used:
[1] = target: Retinoic acid receptor RXR-alpha (Homo sapiens) (UniProt P19793); assay: qHTS assay to identify small molecule agonists of the RXR signaling pathway (AID 1159527; calls by dose curve; note: nearly all actives have a fitted effect of over 35% in size); details: HEK293T RXRa-UAS-bla, beta-lactamase ratio, 16 h; series mostly up to 76.8 µM
Retinoic acid receptor RXR-alpha (Homo sapiens), sequence (P19793 whole entry, looked up): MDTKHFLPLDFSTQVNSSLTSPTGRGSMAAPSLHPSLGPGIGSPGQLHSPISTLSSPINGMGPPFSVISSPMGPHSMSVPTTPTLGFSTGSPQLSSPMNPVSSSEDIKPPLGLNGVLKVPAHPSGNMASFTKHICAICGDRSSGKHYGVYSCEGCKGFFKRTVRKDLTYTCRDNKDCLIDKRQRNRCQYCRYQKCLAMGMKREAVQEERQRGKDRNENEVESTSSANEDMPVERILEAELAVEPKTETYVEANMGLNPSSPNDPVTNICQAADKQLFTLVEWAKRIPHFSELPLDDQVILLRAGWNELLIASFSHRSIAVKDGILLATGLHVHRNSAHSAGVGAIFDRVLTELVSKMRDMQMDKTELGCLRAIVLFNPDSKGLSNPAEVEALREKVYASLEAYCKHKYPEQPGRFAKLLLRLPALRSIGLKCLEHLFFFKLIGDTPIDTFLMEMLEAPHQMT
Outline: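 Reporter activation is measured as beta-lactamase activity via FRET substrate cleavage (emission 460/530 nm) in HEK 293T cells expressing an RXR-alpha-driven bla construct, following 16 hr compound exposure at 37 C.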

[2] = qHTS assay to identify small molecule agonists of the RXR signaling pathway - cell viability counter screen (AID 1159529); details: RXR-alpha-bla HEK293T viability, CellTiter-Glo, 16 h; series mostly up to 76.8 µM; note: nearly all actives have a fitted effect of over 50% in size; note: potency is the fitted concentration of half-maximal effect
Outline: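 Tox21 10K compounds were tested for cytotoxicity against GeneBLAzer RXR-alpha HEK 293T cells grown in 2% charcoal-stripped FBS. Exposure lasted 16 hr at 37 C, 5% CO2; viability read by CellTiter-Glo luminescence.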

[3] = qHTS assay to identify small molecule agonists of the estrogen related receptor (ERR) signaling pathway (AID 1224820); details: ERR reporter cell line, luciferase agonist mode; series mostly up to 46.1 µM
Outline: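 An ERR cell line provided by NTP was seeded at 2,000 cells per well and allowed to settle for 6 h before compounds in DMSO were added. After 18 h at 37 C, luciferase activity was measured by One-Glo luminescence.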

[4] = tested on: estrogen-related receptor alpha (ERRalpha) with PGC-1alpha coactivator, human; assay: qHTS assay to identify small molecule antagonists of the estrogen related receptor signaling pathway with the pleiotropic PPARgamma coactivator (PGC) (AID 1224821; calls by dose curve;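 note: lower luminescence signal means antagonism of PGC/ERR signalling; nearly all actives have a fitted effect of over 50% in size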); details: ERR/PGC reporter cell line, luciferase, antagonist mode; series mostly up to 46.1 µM
Outline: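 A PGC/ERR cell line supplied by NTP is seeded, allowed 6 h at 37 C, and treated with test compounds in DMSO for 18 h. Signal is then measured as luciferase luminescence using One-Glo.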

[5] = qHTS assay to identify small molecule agonists of the estrogen related receptor signaling pathway with the pleiotropic PPARgamma coactivator (PGC) (AID 1224823); details: ERR/PGC reporter cell line, luciferase agonist mode; series mostly up to 46.1 µM
Outline: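 Compounds dissolved in DMSO are added by pin tool to PGC/ERR cells that have settled for 6 h, and incubation continues 18 h at 37 C. Reporter output is measured as One-Glo luminescence.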

[6] = qHTS assay to identify small molecule antagonists of the estrogen related receptor (ERR) signaling pathway from Tox21 library - cell viability counter screen (AID 1224834); details: ERR reporter cells viability, CellTiter-Fluor, 17.5 h; series mostly up to 92.4 µM; note: nearly all actives have a fitted effect of over 30% in size; note: potency is the fitted concentration of half-maximal effect
Outline: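 Compounds in DMSO were pinned onto ERR cells that had been incubated for 6 h, and the plates were held at 37 C for 17.5 h. CellTiter-Fluor reagent was then added and fluorescence was measured after 30 min.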

[7] = target: Luciferin 4-monooxygenase (Photinus pyralis) (UniProt P08659); assay: qHTS assay to identify small molecule inhibitors of firefly luciferase (AID 1224835); note: nearly all actives have a fitted effect of over 25% in size; note: potency is the fitted concentration of half-maximal effect; details: purified P. pyralis luciferase, luminescence inhibition; series mostly up to 115 µM
Luciferin 4-monooxygenase (Photinus pyralis), sequence (P08659 whole entry, looked up): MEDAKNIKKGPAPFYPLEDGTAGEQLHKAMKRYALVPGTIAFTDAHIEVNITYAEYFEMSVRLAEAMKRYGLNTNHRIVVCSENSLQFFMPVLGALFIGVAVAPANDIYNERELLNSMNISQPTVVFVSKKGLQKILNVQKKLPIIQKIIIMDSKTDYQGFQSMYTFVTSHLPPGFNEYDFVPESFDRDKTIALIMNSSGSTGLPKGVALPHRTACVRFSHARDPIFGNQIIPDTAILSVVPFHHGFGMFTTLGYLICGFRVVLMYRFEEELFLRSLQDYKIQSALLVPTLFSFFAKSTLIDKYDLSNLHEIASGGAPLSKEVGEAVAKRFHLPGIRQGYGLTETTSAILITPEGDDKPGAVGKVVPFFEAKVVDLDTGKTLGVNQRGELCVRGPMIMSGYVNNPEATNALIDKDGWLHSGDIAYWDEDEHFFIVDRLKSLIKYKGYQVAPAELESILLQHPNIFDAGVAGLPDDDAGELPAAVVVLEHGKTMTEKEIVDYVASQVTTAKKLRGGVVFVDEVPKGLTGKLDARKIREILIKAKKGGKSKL
Outline: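 Biochemical qHTS: compounds run as interplate titrations against purified firefly enzyme, with D-luciferin and ATP each at its KM concentration. Light output recorded by CCD imaging.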

[8] = qHTS assay to identify small molecule antagonists of the constitutive androstane receptor (CAR) signaling pathway - cell viability counter screen (AID 1224837); details: HepG2-CYP2B6-hCAR viability, CellTiter-Fluor, 23 h, co-treated with 50 nM CITCO; series mostly up to 92.4 µM; note: nearly all actives have a fitted effect of over 45% in size; note: potency is the fitted concentration of half-maximal effect
Outline: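 Cells are seeded, rested 4 hr at 37 C/5% CO2, dosed with compound (15-point series) and 50 nM CITCO, incubated a further 23 hr, and then CellTiter-Fluor reagent is added before fluorescence is read. The line is HepG2 with stable hCAR and CYP2B6-2.2kb.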

[9] = qHTS assay to identify small molecule antagonists of the estrogen related receptor signaling pathway with the pleiotropic PPARgamma coactivator (PGC) from Tox21 10K library - cell viability counter screen (AID 1224840; active = well fitted cell-killing curve with a large enough effect in the repeat runs, not every such curve was filed as active; note: nearly all actives have a fitted effect of over 40% in size; note: potency is the fitted concentration of half-maximal effect); details: PGC/ERR reporter cells viability, CellTiter-Fluor, 17.5 h; series mostly up to 92.4 µM
Outline: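 Cell viability is measured by CellTiter-Fluor fluorescence in PGC/ERR cells that receive compounds after a 6-hour attachment period and are then incubated 17.5 hours at 37 C.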

[10] = qHTS assay to identify small molecule antagonists of the estrogen related receptor signaling pathway with the pleiotropic PPARgamma coactivator (PGC) from Tox21 10K library (AID 1224841; call rule not given here; note: actives are mostly falling curves and most rising ones were filed inactive; nearly all actives have a fitted effect of over 50% in size; note: potency is the fitted concentration of half-maximal effect); details: PGC/ERR reporter cell line, ONE-Glo luciferase, 18 h; series mostly up to 92.4 µM
Outline: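 Cells stably carrying the PGC/ERR reporter, seeded at 2,000 per well, received pin-transferred compounds 6 h post-plating. Exposure lasted 18 h at 37 C. Signal: One-Glo luminescence.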

[11] = qHTS assay to identify small molecule agonists of the estrogen related receptor signaling pathway with the pleiotropic PPARgamma coactivator (PGC) from Tox21 10K library (AID 1224842); details: PGC/ERR reporter cell line, luciferase ONE-Glo, 18 h; series mostly up to 92.4 µM; note: nearly all actives have a fitted effect of over 15% in size; note: potency is the fitted concentration of half-maximal effect
Outline: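 PGC/ERR reporter cell line, 2,000 cells per well, incubated 6 h at 37 C before 23 nL compound in DMSO was added. After 18 h at 37 C, One-Glo luminescence read following 30 min at room temperature.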

[12] = target: Thyrotropin receptor (Homo sapiens) (UniProt P16473); assay: qHTS assay to identify small molecule agonists of the thyroid stimulating hormone receptor (TSHR) signaling pathway (AID 1224843; calls by dose curve; note: nearly all actives have a fitted effect of over 45% in size; note: potency is the fitted concentration of half-maximal effect); details: TSHR-HEK293 cells, cAMP HTRF, agonist mode, 30 min; series mostly up to 92.4 µM
Thyrotropin receptor (Homo sapiens), sequence (P16473 whole entry, looked up): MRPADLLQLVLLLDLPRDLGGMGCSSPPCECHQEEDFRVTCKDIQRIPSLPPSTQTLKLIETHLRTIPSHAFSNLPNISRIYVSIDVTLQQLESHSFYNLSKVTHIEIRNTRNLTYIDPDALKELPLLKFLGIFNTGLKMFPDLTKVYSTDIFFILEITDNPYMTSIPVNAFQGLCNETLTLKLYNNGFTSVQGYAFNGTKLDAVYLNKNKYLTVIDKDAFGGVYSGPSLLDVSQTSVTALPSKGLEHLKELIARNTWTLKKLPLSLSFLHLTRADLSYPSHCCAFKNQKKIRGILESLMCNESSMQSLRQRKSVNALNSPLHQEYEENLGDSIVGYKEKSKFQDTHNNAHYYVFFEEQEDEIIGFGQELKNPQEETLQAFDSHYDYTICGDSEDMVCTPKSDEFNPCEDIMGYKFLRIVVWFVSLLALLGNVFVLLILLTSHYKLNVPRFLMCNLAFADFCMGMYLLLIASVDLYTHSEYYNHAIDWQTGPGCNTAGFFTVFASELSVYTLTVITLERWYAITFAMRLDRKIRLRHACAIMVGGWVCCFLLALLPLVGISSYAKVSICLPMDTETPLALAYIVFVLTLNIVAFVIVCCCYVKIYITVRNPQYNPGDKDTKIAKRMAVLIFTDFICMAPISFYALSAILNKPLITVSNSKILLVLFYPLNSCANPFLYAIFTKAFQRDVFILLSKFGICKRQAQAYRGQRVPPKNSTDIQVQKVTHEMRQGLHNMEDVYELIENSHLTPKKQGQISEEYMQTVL
Outline: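 Agonist-mode screen: TSHR HEK293 cells received test chemicals for half an hour at room temperature, then HTRF cAMP detection reagents for one hour prior to fluorescence measurement. Each chemical ran as a 15-concentration series, triplicated.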

[13] = qHTS assay to identify small molecule antagonists of the retinoic acid receptor (RAR) signaling pathway (AID 1159552; note: nearly all actives have a fitted effect of over 50% in size; note: potency is the fitted concentration of half-maximal effect); details: C3RL4 RARE luciferase reporter, retinol-stimulated, 6 h; series mostly up to 92.4 µM
Outline: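 Overnight-plated C3RL4 reporter cells get compound, then retinol to 1 uM final; plates sit 6 hr at 37 C, 5% CO2. A luciferase reagent is added and light output recorded after 30 min at room temperature.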

[14] = qHTS assay to identify small molecule agonists of the retinoic acid receptor (RAR) signaling pathway (AID 1159553); details: C3RL4 RARE luciferase reporter, agonist, 6 h; series mostly up to 73.3 µM; note: potency is the fitted concentration of half-maximal effect
Outline: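 Quantitative high-throughput format: the Tox21 10K library was tested on C3RL4 RARE-luciferase cells for 6 hr at 37 C and 5% CO2, with luminescence measured after a 30 min room-temperature reagent step.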

[15] = qHTS assay to identify small molecule agonists of the constitutive androstane receptor (CAR) signaling pathway - cell viability counter screen (AID 1224836); details: HepG2-CYP2B6-hCAR viability, CellTiter-Fluor, 23 h, PK11195 added to every well; series mostly up to 92.4 µM; note: nearly all actives have a fitted effect of over 45% in size; note: potency is the fitted concentration of half-maximal effect
Outline: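 Fluorescence from CellTiter-Fluor indicates live cells after 23 h exposure. The human hepatoma line expresses hCAR and a CYP2B6-2.2kb reporter. Incubation medium contains 0.75 uM PK11195 (final).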

[16] = target: Nuclear receptor subfamily 1 group I member 3 (Homo sapiens) (UniProt Q14994); assay: qHTS assay to identify small molecule antagonists of the constitutive androstane receptor (CAR) signaling pathway (AID 1224838); details: HepG2-CYP2B6-hCAR luciferase, CITCO-stimulated, 24 h; series mostly up to 92.4 µM;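 note: HepG2 cells stably expressing hCAR with CYP2B6 luciferase reporter stimulated by CITCO; nearly all actives have a fitted effect of over 40% in size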; note: potency is the fitted concentration of half-maximal effect
Nuclear receptor subfamily 1 group I member 3 (Homo sapiens), sequence (Q14994 whole entry, looked up): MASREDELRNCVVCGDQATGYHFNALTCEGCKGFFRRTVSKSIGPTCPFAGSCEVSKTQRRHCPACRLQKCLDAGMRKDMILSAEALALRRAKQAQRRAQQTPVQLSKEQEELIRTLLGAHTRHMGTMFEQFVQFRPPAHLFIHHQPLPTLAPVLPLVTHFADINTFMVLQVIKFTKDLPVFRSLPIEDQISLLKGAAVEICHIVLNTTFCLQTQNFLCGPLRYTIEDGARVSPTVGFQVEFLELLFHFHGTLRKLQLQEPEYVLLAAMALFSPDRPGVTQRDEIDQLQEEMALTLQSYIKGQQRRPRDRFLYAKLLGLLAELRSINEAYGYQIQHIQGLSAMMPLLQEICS
Outline: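 Luminescence from a CYP2B6-2.2kb promoter reporter in hCAR-expressing HepG2 cells reflects CAR signaling. Cells received compounds at 15 concentrations and 50 nM CITCO (final), then incubated 24 h at 37 C/5% CO2.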

[17] = target: Nuclear receptor subfamily 1 group I member 3 (Homo sapiens) (UniProt Q14994); assay: qHTS assay to identify small molecule agonists of the constitutive androstane receptor (CAR) signaling pathway (AID 1224839); details: HepG2 hCAR CYP2B6-luciferase, agonist mode, 24 h; series mostly up to 92.4 µM; note: nearly all actives have a fitted effect of over 15% in size; note: potency is the fitted concentration of half-maximal effect
Outline: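 Stable hCAR/CYP2B6-2.2kb HepG2 line in DMEM with 10% FBS; compounds (15 concentrations) and 0.75 uM PK11195 final, 24 h at 37 C/5% CO2, then ONE-Glo luminescence after 30 min.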

[18] = qHTS assay to identify small molecule antagonists of the retinoid acid receptor (RAR) signaling pathway - cell viability counter screen (AID 1159551); details: C3RL4 cells viability, ATP luminescence (CellTiter-Glo), 6 h; series mostly up to 92.4 µM; note: nearly all actives have a fitted effect of over 35% in size; note: potency is the fitted concentration of half-maximal effect
Outline: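 ATP-based viability, C3RL4 cells, 6 h at 37 C with 1 uM final retinol co-added after compound; luminescence read 30 min post CellTiter-Glo, RT.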

[19] = qHTS assay to identify small molecule antagonists of the estrogen related receptor (ERR) signaling pathway - cell viability counter screen (AID 1224818); details: ERR reporter cell line viability counter screen; series mostly up to 46.1 µM; note: potency is the fitted concentration of half-maximal effect;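 note: viability measured after 17.5 h of compound exposure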
Outline: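 Quantitative high-throughput viability counter screen in ERR cells. Compounds (DMSO) incubated 17.5 h at 37 C; read-out was CellTiter-Fluor fluorescence.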

Measured: Potency

CCCCc1oc2ccccc2c1C(=O)c1cc(I)c(OCCN(CC)CC)c(I)c1
active: [2] 12.4 µM and 16.9 µM | [6] 48.9 µM and 29.8 µM | [8] 43.6 µM | [9] 43.6 µM
inactive: [1] | [3] | [4] | [5] | [7] | [10] | [11] | [12]

O=C(Nc1ccc(Cl)cc1)Nc1ccc(Cl)c(Cl)c1
12.1 µM (active) and inactive: [10]
active: [14] 3.06 µM and 3.35 µM | [6] 12.1 µM and 6.86 µM and 18.8 µM | [7] 5.62 µM and 10 µM and 9.77 µM | [15] 17.2 µM | [8] 15.4 µM | [17] 3.44 µM and 4.22 µM
inactive: [13] | [16] | [11] | [12]

Nc1ccc(Nc2ccccc2)cc1
inactive: [2] | [18] | [13] | [14] | [15] | [8] | [9]
active: [6] 54.5 µM and 27.3 µM | [7] 79.7 µM

O=C1OC2(c3cc(Br)c(O)c(Br)c3Oc3c2cc(Br)c(O)c3Br)c2c(Cl)c(Cl)c(Cl)c(Cl)c21
inactive: [2] | [16] | [17] | [11] | [12]
active: [18] 4.33 µM | [6] 6.12 µM and 18.6 µM | [7] 40 µM and 24.2 µM | [15] 13.7 µM and 37.1 µM | [8] 19.4 µM and 33.1 µM | [9] 4.86 µM and 29.5 µM | [10] 10.9 µM

O=C(O)c1ccccc1Nc1cccc(C(F)(F)F)c1
inactive: [2] | [18] | [13] | [14] | [6] | [7] | [15] | [8] | [16] | [17] | [9] | [12]

CNCCCC12CCC(c3ccccc31)c1ccccc12
48.6 µM (active) and inactive: [9]
21.9 µM (active) and inactive: [2]
21.7 µM (active) and inactive: [16]
61.1 µM (active) and inactive: [6]
inactive: [18] | [19] | [7]
active: [12] 4.33 µM and 26.6 µM

COc1cccc2c1C(=O)c1c(O)c3c(c(O)c1C2=O)C[C@@](O)(C(=O)CO)C[C@@H]3O[C@H]1C[C@H](N)[C@H](O)[C@H](C)O1
inactive: [18] | [14] | [17] | [10] | [12]
active: [13] 3.85 µM | [6] 2.17 µM and 6.68 µM | [7] 15.5 µM | [15] 6.85 µM and 6.68 µM | [8] 2.17 µM and 5.96 µM | [11] 216 nM and 596 nM

CC(=O)Oc1ccccc1C(=O)Nc1ncc([N+](=O)[O-])s1
active: [14] 140 nM and 188 nM | [6] 14 µM and 18.8 µM | [7] 1.29 µM and 3.09 µM | [15] 19.7 µM and 21.1 µM | [8] 24.8 µM and 23.7 µM | [17] 556 nM and 473 nM | [9] 15.7 µM and 23.7 µM
inactive: [2] | [13] | [16] | [12]

C[C@]12CC[C@H]3[C@@H](CCC4=CC(=O)CC[C@@]43C)[C@@H]1CC[C@@H]2C(=O)CO
inactive: [2] | [18] | [6] | [7] | [15] | [8] | [17] | [9] | [10] | [11]

COC(=O)C1=C(C)NC(C)=C(C(=O)OCCN(C)Cc2ccccc2)C1c1cccc([N+](=O)[O-])c1 (centres undefined)
inactive: [18] | [7] | [16] | [17]
active: [2] 24.4 µM | [19] 23.7 µM | [6] 27.1 µM and 23.7 µM | [15] 48.3 µM | [8] 43 µM and 23.7 µM | [9] 30.5 µM and 26.6 µM | [12] 30.5 µM

c1cc(N(CC2CO2)CC2CO2)ccc1OCC1CO1 (centres undefined)
inactive: [2] | [18] | [13] | [7] | [17] | [10] | [12]
active: [6] 48.6 µM | [15] 61.1 µM | [8] 54.5 µM | [16] 68.6 µM | [11] 9.7 µM

Cc1cc2nc3c(=O)[nH]c(=O)nc-3n(C[C@H](O)[C@H](O)[C@H](O)CO)c2cc1C
inactive: [2] | [18] | [13] | [14] | [7] | [16] | [17] | [12]

O=C(/C=C/C=C/c1ccc2c(c1)OCO2)N1CCCCC1
active: [14] 3.86 µM and 1.93 µM | [7] 5.04 µM and 6.33 µM | [17] 1.73 µM and 3.86 µM | [11] 17.3 µM and 9.69 µM
inactive: [1] | [18] | [13] | [15] | [8] | [9] | [10] | [12]
